According to PubChem BioAssay AID1210 (NMMLSC, 2008):
Calls of active or inactive are those of the source.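 Rule for the calls: active = blocks over 70% of labeled estradiol binding at 10 µM, or over a set limit at 100 nM; inactive = the rest.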

Target: Estrogen receptor beta (Homo sapiens) (UniProt Q92731)
Test: displacement of fluorescent estrogen from ERbeta – cell-based, Cos7 ERbeta-GFP, flow cytometry, primary screen (AID 1210);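 note: 0% = DMSO vehicle wells and 100% = complete loss of labeled estradiol signal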
Conditions: fluorescent estrogen binding, stronger effect = higher value
[1] = ligand binding inhibition, at 0.1 µM

Sequence of Estrogen receptor beta (Homo sapiens) (Q92731 whole entry, looked up): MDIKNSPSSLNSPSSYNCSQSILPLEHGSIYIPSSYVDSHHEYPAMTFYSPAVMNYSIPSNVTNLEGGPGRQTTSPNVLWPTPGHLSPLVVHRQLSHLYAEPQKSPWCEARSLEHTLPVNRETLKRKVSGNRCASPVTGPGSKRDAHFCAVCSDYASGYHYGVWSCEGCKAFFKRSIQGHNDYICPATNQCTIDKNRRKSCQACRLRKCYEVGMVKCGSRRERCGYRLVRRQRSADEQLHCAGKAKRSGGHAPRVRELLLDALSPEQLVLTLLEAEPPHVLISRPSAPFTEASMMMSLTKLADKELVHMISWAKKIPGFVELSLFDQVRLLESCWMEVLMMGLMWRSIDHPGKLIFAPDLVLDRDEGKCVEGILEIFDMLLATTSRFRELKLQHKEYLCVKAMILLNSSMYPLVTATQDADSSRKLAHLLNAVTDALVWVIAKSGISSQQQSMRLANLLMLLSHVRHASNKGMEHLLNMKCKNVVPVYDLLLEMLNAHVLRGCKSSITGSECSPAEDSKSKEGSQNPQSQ

Structure (SMILES) | inhibition (at 10 µM) | inhibition [1] [%]
CC(C)CC(=O)Nc1ccc(C(=O)COc2ccc(-c3nnco3)cc2)cc1 | 44% (inactive) | 49
CC(C)C1Nc2c(O)cc(Cl)c([N+](=O)[O-])c2C2C=CCC21 (configuration not stated) | 28% (inactive) | 5
COc1ccc(-c2ccc(=O)[nH]n2)cc1 | 0% (inactive) | 16
CCOc1ccc(CC2S/C(=N/c3ccccn3)NC2=O)cc1 (configuration not stated) | 16% (inactive) | 15
O=C(Cc1cn2ccsc2n1)OCc1nc2ccccc2s1 | 58% (inactive) | 24
CCn1c(SCC(=O)N2CCOCC2)nc2oc3c(Cl)cc(Cl)cc3c(=O)c2c1=O | 56% (inactive) | 1
COc1ccccc1-c1nnc2n1N=C(c1ccc(O)c(O)c1)CS2 | 69% (inactive) | 21
Cc1nn(-c2ccccc2)c2sc(C(=O)c3c(N)n(C)c(=O)n(C)c3=O)cc12 | 22% (inactive) | 32
CC(C)(C)OC(=O)N1CCN(c2ccc(NC(=O)Cn3nnc(-c4ccccc4)n3)cc2)CC1 | 64% (inactive) | 6
CNc1nnc(-c2cc3cc(Cl)ccc3oc2=O)s1 | 0% (inactive) | 4
Oc1cccc(-c2nc3ccc4ccccc4c3c3c2CCC3)c1 | 39% (inactive) | 21
CCc1nc(N)nc(N)c1-c1ccc(Cl)cc1 | 38% (inactive) | 25
CCc1ccc(Nc2nc(N)nc(CSc3nnnn3-c3ccccc3)n2)cc1 | 67% (inactive) | 8
O=C(Cc1cccs1)Nc1ccc(S(=O)(=O)N2CCCCC2)cc1 | 37% (inactive) | 38
Nc1ccc2nc(CN3CCOCC3)[nH]c2c1 | 6% (inactive) | 47
Cc1sc2ncnc(SCC(=O)NC(=O)NCc3ccco3)c2c1C | 47% (inactive) | 14
COc1ccc(Cc2nnc(NC(=O)Cc3cccs3)s2)cc1 | 17% (inactive) | 29
COc1ccc(-c2nn(-c3ccccc3)cc2/C=C2/SC(=S)N(Cc3ccco3)C2=O)c(C)c1 | 57% (inactive) | 23
Cc1c2cc(O)c(=O)cc-2oc2cc(O)c(O)cc12 | 67% (inactive) | 22
O=C(Cc1cccs1)Nc1ccc(-c2nnn(CC(=O)N3CCOCC3)n2)cc1 | 30% (inactive) | 2
O=C(Cn1nnc(-c2ccc3c(c2)OCO3)n1)NCc1ccco1 | 46% (inactive) | 24

Structure (SMILES) | inhibition (at 10 µM) | inhibition [1] [%]
Oc1ccccc1N=Nc1nc(-c2ccccc2)c(-c2ccccc2)[nH]1 | 36% (inactive) | 36
CCc1ccc(Nc2cc(C(=O)NCCCN3CCOCC3)c3ccccc3n2)cc1 | 38% (inactive) | 12
O=C(Nc1ccc2c(c1)nc1n2CCSC1)c1ccco1 | 57% (inactive) | 31
O=C(c1cc2ncc(Br)cn2n1)N1CCN(C(=O)c2ccco2)CC1 | 62% (active) | 67
Cc1ccccc1Nc1nnc(SCC(=O)NC(=O)NCc2ccco2)s1 | 0% (active) | 67
Cc1cc(=O)[nH]c(SCC(=O)NCc2ccco2)n1 | 59% (inactive) | 3
O=C1c2ccccc2NC(c2ccc(O)cc2)N1/N=C/c1ccc(O)cc1 (configuration not stated) | 71% (active) | 1
NC(=S)n1[nH]c(-c2ccc([N+](=O)[O-])cc2)c(N=Nc2ccc(O)cc2)c1=O | 35% (inactive) | 15
O=C(c1cc2sccc2n1Cc1ccccc1)N1CCc2ccccc21 | 42% (inactive) | 2
O=C(c1cc2c(s1)CCC2)N1CCN(c2ccccc2)CC1 | 52% (inactive) | 7
COc1cc(C2C(C#N)=C(N)Oc3cc(C)oc(=O)c32)cc2c1OCO2 (configuration not stated) | 32% (inactive) | 46
CCOC(=O)Cn1cnc2sc3c(c2c1=O)CCC3 | 37% (inactive) | 28
COc1ccc(C2Nc3ccccc3C(=O)N2Cc2ccccc2)cc1Cn1nnc2ccccc21 (configuration not stated) | 38% (inactive) | 45
O=C(NCc1ccco1)c1cc2ccc(O)cc2oc1=O | 44% (inactive) | 38
Cc1nn(-c2ccccc2)c(Cl)c1/C=N/Nc1ccc(S(=O)(=O)Nc2ccccc2C(=O)O)cc1[N+](=O)[O-] | 15% (inactive) | 53
Nc1ncnc2c1ncn2C1CCC(CO)C(O)C1 (configuration not stated) | 48% (active) | 69
CN(C(=S)Nc1cccnc1)c1ccc(O)cc1 | 14% (inactive) | 54
COc1ccc(CCn2c(SCC(=O)Nc3cc(C)on3)nc3ccsc3c2=O)cc1OC | 66% (inactive) | 18
C=CCn1c(=O)c(C#N)cc2c(=O)n3ccccc3nc21 | 39% (inactive) | 22
COc1cc(NC(=O)c2cccs2)c(C(=O)OCC(=O)NCc2ccco2)cc1OC | 41% (inactive) | 47
